For some of these results: Entries with a potency or affinity are not part of this list.

Design in all cases: scale not given: direction of the effect not stated beside the values
In assay [1] the target is Protein translocase subunit SecA (Escherichia coli (strain K12)) (UniProt P10408). Description: Assay to Identify E. coli SecA ATPase Inhibitors. It is filed as functional. As to conditions: 30 µM.
Assay [2] concerns the target T1, Ubiquitin-activating enzyme e1, putative (Leishmania donovani (strain BPK282A1)) (UniProt E9BSI1).
T1 sequence (whole entry): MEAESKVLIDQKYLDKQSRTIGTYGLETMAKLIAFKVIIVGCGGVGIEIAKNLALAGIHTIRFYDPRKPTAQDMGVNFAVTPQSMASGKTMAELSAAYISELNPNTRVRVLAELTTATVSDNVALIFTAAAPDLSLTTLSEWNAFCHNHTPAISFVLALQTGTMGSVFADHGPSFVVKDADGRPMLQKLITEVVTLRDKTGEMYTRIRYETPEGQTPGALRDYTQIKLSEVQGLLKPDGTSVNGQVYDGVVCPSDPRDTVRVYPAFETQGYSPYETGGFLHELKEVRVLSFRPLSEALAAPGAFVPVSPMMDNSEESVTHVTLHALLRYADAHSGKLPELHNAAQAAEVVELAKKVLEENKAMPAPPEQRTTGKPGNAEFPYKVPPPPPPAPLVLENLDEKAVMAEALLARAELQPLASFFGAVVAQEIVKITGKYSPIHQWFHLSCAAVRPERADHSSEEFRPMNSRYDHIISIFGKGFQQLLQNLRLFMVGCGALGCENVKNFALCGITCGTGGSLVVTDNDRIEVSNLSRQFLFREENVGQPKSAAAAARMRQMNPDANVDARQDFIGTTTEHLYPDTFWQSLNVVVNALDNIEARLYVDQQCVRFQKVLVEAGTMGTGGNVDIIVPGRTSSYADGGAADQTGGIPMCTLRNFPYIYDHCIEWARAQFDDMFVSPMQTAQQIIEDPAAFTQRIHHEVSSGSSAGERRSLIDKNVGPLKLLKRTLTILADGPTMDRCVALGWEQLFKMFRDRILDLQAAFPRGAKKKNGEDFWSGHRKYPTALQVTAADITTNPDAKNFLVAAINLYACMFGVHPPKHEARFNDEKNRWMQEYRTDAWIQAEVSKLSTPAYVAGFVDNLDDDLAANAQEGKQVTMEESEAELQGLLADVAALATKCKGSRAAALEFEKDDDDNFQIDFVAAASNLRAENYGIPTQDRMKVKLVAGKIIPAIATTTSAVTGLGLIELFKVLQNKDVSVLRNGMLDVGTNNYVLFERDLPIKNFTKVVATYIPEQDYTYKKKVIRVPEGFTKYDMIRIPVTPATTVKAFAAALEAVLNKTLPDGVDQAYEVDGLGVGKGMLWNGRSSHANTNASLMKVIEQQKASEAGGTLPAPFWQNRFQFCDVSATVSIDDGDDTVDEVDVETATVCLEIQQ
Description: Leishmania donovani Ubiquitin Activating Enzyme (LdE1). Type of assay: functional. As to conditions: 30 µM.

For assay [3], the target named is AMP-activated protein kinase, AMPK (Homo sapiens) (UniProt P54646+O43741+P54619+Q9UGJ0+Q9Y478+Q13131+Q9UGI9). As to the kind of experiment: AMP-dependent Kinase enzyme assay. An in vitro enzyme assay that detects ADP turnover that is directly proportional to AMPK activity. This uses naive AMPK that is activated during the assay with MK-8722. It is filed as functional. The settings on record: 30 µM.

Assay [4] deals with Sialic acid-binding Ig-like lectin 9 (Homo sapiens) (UniProt Q9Y336). Description: Hs-Siglec9 ALPHAscreen SOP 20170721. The settings on record: 10 µM.
Sequence of Sialic acid-binding Ig-like lectin 9 (Homo sapiens) (Q9Y336 whole entry): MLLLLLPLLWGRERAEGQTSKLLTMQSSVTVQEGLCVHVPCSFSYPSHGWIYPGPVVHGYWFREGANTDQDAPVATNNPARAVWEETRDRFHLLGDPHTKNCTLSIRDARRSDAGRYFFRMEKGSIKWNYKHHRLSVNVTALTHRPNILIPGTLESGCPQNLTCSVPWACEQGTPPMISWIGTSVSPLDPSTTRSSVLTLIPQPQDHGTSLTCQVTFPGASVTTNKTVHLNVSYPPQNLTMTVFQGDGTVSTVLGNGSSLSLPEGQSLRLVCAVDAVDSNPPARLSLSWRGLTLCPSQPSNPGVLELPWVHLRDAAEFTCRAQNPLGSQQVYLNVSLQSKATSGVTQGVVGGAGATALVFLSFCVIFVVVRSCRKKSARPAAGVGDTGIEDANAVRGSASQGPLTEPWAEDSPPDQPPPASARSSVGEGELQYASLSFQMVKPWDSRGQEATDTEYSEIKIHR
Assay [5] has as its system Trypanosoma cruzi. As to the kind of experiment: Trypanosoma cruzi phosphomannomutase and mannose-1-phosphate guanylyltransferase assay. It is filed as functional. As to conditions: 10 µM.
For assay [6], the target named is T2, Arginase-2, mitochondrial (Homo sapiens) (UniProt P78540).
T2 sequence (whole entry): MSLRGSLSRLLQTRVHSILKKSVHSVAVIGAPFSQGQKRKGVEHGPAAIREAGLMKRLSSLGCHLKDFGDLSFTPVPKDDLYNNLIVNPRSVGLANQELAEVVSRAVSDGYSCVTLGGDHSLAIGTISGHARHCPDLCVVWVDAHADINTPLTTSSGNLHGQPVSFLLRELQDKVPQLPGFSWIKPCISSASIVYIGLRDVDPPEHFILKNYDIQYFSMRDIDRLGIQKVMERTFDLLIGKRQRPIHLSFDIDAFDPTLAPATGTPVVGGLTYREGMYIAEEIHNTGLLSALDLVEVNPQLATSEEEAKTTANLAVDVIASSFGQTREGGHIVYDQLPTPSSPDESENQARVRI
Description: in vitro enzyme assay to detect the production of urea directly proportional to the activity of Arginase II. Note: in the data most compounds retested in dose-response had high values. It is filed as functional. As to conditions: 33.3 µM.

Assay [7] has as its target T3, Proteasome subunit beta (Trypanosoma cruzi) (UniProt O96673).
T3 sequence (whole entry): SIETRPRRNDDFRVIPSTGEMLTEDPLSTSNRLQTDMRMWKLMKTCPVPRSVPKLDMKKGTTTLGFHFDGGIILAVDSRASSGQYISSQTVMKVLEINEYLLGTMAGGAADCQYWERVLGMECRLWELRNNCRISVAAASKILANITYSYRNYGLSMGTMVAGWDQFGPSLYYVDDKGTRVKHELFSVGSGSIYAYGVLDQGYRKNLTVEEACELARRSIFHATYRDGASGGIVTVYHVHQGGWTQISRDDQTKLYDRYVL
As to the kind of experiment: Trypanosoma cruzi proteasome chymotrypsin-like activity (TcProtChymo) assay. Note: in the data most compounds retested in dose-response had high values. Type of assay: functional. As to conditions: 9.37 µM.

Assay [8] is filed under the species Homo sapiens. As to the kind of experiment: To identify inhibition of the IFN signalling (Jak-Stat) pathway via expression of an eGFP reporter gene under the control of an IFN-stimulated response element (ISRE) containing MxA promoter. It is filed as functional. The settings on record: 30 µM.
Assay [9] concerns the target T4, Tyrosyl-tRNA synthetase, putative (Trypanosoma cruzi (strain CL Brener)) (UniProt Q4DSP6).
T4 sequence (whole entry): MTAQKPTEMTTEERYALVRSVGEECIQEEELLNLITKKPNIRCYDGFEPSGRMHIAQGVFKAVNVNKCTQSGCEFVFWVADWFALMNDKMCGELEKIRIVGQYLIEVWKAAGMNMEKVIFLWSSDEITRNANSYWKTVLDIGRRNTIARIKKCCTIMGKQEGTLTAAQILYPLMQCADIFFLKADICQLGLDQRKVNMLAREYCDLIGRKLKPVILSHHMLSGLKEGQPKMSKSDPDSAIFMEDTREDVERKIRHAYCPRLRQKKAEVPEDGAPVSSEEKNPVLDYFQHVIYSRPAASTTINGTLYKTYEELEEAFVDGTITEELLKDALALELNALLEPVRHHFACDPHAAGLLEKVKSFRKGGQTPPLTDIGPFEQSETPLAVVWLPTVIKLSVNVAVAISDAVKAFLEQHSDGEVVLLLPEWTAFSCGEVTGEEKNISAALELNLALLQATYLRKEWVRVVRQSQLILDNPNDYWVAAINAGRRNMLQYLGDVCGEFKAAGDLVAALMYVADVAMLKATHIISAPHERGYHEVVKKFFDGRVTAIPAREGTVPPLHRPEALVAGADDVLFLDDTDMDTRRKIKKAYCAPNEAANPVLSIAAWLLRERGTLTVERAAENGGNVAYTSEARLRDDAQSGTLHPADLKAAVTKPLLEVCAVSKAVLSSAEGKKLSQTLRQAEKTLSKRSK
As to the kind of experiment: Trypanosoma cruzi tyrosyl tRNA synthetase (TcYRS) _High Tyrosine SOP. Note: in the data most compounds retested in dose-response had high values. The settings on record: 30 µM. Type of assay: functional.

Assay [10] has as its target T4, Tyrosyl-tRNA synthetase, putative (Trypanosoma cruzi (strain CL Brener)). As to the kind of experiment: Trypanosoma cruzi tyrosyl tRNA synthetase (TcYRS) SOP. It is filed as functional. As to conditions: 30 µM.
Assay [11] deals with Chromo domain-containing protein 1 (Saccharomyces cerevisiae (strain ATCC 204508 / S288c) (Baker's yeast)) (UniProt P32657). Description: ScCHD-1 Enzyme Inhibition Assay. Note: in the data most compounds retested in dose-response had high values. Type of assay: functional. The settings on record: 30 µM.
Sequence of Chromo domain-containing protein 1 (Saccharomyces cerevisiae (strain ATCC 204508 / S288c) (Baker's yeast)) (P32657 whole entry, the tested form may be a part): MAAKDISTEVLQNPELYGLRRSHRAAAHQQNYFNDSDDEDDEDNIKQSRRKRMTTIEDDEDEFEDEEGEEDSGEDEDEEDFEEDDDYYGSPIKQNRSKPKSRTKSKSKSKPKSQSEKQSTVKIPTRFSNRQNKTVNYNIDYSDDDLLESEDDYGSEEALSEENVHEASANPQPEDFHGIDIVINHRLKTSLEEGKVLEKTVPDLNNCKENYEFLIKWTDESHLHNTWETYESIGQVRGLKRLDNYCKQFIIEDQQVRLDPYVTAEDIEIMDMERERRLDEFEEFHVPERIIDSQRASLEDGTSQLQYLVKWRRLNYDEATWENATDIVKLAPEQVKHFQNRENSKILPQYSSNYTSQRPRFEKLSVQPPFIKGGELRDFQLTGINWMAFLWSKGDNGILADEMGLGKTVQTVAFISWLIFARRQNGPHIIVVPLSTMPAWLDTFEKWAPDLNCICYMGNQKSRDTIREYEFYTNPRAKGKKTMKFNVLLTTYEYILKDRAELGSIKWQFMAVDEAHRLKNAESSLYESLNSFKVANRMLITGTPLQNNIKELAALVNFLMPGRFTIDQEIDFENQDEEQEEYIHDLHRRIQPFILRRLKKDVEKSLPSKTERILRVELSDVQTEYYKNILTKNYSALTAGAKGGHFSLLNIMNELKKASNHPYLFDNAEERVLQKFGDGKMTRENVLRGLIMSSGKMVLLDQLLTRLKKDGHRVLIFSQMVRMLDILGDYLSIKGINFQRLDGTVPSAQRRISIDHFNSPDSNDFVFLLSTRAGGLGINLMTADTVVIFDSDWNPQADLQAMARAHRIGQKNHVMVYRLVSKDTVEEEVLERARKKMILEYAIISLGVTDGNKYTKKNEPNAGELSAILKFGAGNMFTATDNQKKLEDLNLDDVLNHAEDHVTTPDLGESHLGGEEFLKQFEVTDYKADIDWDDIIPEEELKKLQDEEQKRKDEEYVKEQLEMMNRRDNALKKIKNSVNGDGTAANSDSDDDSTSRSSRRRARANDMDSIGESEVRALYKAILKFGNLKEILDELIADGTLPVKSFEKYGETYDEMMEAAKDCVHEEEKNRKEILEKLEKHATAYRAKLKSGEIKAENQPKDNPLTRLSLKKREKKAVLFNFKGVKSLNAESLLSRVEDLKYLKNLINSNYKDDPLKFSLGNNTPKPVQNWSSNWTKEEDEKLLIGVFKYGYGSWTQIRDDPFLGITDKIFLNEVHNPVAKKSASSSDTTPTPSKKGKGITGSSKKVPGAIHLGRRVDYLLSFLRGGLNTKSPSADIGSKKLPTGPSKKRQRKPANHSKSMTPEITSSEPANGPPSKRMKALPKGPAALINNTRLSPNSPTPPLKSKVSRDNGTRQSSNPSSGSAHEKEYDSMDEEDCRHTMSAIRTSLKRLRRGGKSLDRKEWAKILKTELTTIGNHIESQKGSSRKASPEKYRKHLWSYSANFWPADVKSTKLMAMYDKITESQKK

Sequence of Protein translocase subunit SecA (Escherichia coli (strain K12)) (P10408 whole entry): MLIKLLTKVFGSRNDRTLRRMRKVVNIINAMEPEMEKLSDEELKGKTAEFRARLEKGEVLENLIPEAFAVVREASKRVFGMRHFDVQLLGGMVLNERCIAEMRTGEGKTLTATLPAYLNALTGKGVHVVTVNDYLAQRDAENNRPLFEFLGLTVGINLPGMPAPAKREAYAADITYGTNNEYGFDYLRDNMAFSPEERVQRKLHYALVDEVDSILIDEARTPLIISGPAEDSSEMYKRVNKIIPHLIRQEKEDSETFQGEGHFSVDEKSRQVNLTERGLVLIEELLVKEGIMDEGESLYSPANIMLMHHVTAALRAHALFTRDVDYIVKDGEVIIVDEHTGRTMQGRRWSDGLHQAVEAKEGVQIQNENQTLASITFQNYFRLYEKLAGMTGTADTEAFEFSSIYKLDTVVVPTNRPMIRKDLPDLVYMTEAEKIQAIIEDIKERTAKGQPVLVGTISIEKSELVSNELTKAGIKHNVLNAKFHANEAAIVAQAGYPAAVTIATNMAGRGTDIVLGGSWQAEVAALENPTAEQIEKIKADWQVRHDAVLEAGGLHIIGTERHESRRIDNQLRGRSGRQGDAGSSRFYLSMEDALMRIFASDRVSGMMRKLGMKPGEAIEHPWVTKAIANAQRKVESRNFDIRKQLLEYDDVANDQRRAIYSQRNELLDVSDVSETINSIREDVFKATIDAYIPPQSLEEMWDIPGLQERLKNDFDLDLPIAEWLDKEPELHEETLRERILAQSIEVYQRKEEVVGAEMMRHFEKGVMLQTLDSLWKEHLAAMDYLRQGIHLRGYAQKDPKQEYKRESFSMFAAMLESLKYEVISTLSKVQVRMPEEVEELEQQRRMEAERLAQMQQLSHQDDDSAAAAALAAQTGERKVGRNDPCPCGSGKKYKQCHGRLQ

Take `CN(C)c1cc2c(nn1)CCN(C(=O)C1Cc3ccccc3S1)C2` (stereo unspecified): the Percent Effect in assay [1] is -3.54%; in assay [2] it was 10.1%; in assay [3] it was -4.45%; in [4], 16%; in assay [5] it was 5.76%; in assay [6], 1.14%. Besides, the Percent Effect is 8.27% in assay [7]; -10.7% in assay [8]; 7.39% in assay [9]; 11.4% in [10]; 9.74% in assay [11].
With `Cn1ncc2c(=O)[nH]c(CN3CCCC3c3cccs3)nc21` (stereo unspecified), the Percent Effect in assay [1] is -2.36%; in assay [2] it was 20.2%; in [3], -1.76%; in assay [4], -3.9%; in [5] it was -5.38%; in [6], 1.14%. Also, the Percent Effect in assay [7] was 5.32%; in assay [8], 15.9%; in assay [9], 7.39%; in assay [10], 11.4%; in assay [11], -5.13%.
As to `Cc1noc(C)c1CN1CC2(CCN(C(=O)c3cscn3)CC2)CC1=O`, the Percent Effect in [1] is -5.65%; in assay [2] it was 10.4%; in assay [3], 0.445%; in assay [4], 16.6%; in assay [5] it was 5.01%; in assay [6] it was -5.52%. The Percent Effect in assay [7] was 14.1%; in [8] it was 0.0432%; in assay [9], 6.45%; in [10], 11.1%; in [11], -2.57%.
As for `CC(CN1CCOCC1)NC(=O)N(C)Cc1ccc(Cl)s1` (stereo unspecified), the Percent Effect in [1] was 0.481%; in [2], 10.5%; in assay [3], 2.51%; in [4], -1.81%; in [5], -6.91%; in assay [6] it was 0%. Further, the Percent Effect in assay [7] is 13.3%; in assay [8] it was 3.75%; in assay [9], 6.38%; in assay [10], 13%; in assay [11], -2.62%.
Turning to `CCC(=O)NCc1cc(Br)ccc1OC(F)F`, the Percent Effect was -4.17% in assay [1]; 8% in [2]; -2.35% in assay [3]; 7.52% in assay [4]; 3.41% in assay [5]; 1.04% in [6]. The Percent Effect in assay [7] is 13.6%; in assay [8], -8.01%; in assay [9], 9.29%; in assay [10], 18.5%; in assay [11], -6.17%.
With `OCC1CCCN1c1cc(NCCc2c[nH]c3ccccc23)ncn1` (stereo unspecified), the Percent Effect in assay [1] is -4.95%; in assay [2], 0%; in [3], 12.3%; in assay [4], -7.58%; in assay [5], -2.15%; in assay [6], 0%. Moreover, the Percent Effect in assay [7] is 18.6%; in assay [8], 35.3%; in assay [9], 1.07%; in [10], 7.5%; in assay [11], -5.88%.
As to `Cc1cnn(CC2CCCN2Cc2nc3ccccc3nc2C)c1` (stereo unspecified), the Percent Effect in [1] is -2.22%; in assay [2], 0%; in [3], 0.154%; in assay [4], 1.31%; in assay [5], 4.41%; in assay [6] it was 1.47%. Further, the Percent Effect is 10.4% in assay [7]; 9.09% in [8]; 0% in assay [9]; 7.06% in [10]; -12.8% in assay [11].
Regarding `COc1cccc(CCNC(=O)CN2CCN(C)CC2C)c1` (stereo unspecified), the Percent Effect is -1.66% in assay [1]; 0% in [2]; -4.34% in assay [3]; -5.98% in assay [4]; -4.92% in assay [5]; 3.51% in assay [6]. The Percent Effect is 14.5% in [7]; 18.7% in assay [8]; 4.95% in assay [9]; 15.8% in assay [10]; -5.6% in assay [11].
Consider `Cn1ccnc1SCc1nc(C(C)(C)NC(=O)OC(C)(C)C)no1`, for which the Percent Effect in assay [1] is -5.41%; in assay [2] it was 18.7%; in assay [3] it was -1.15%; in assay [4] it was 21.2%; in assay [5], 5.94%; in assay [6] it was 2.08%. In addition, the Percent Effect in assay [7] was 10.6%; in [8], 21.2%; in assay [9], 6.01%; in assay [10], 16.1%; in assay [11], -9.46%.
Regarding `Cc1ccc(C(=O)N2CCC3(CC2)CC(c2ccccc2)C(=O)N3)cn1` (stereo unspecified), the Percent Effect is 0.117% in assay [1]; 18.7% in [2]; -5.79% in assay [3]; -1.61% in [4]; 1.93% in assay [5]; -48.9% in assay [6]. Moreover, the Percent Effect in [7] is 18.1%; in assay [8], 4.12%; in assay [9], 1.04%; in assay [10], 27.5%; in assay [11], -17.9%.
Turning to `COc1ccccc1CN1CCC2(CC1)CC(Oc1ccccn1)CO2` (stereo unspecified), the Percent Effect in assay [1] is -0.474%; in assay [2], 16%; in assay [3], -2.4%; in assay [4] it was -9.97%; in assay [5], 2.76%; in assay [6], 132%. In addition, the Percent Effect is 14.9% in assay [7]; -3.26% in [8]; 4.25% in assay [9]; 8.97% in [10]; -13.9% in assay [11].

These data come from ChEMBL document CHEMBL3988442, “University of Dundee, Small-Polar-MMV Screening Library” (2021).
